12-hLO inh = blocks human 12-lipoxygenase activity; purified 12-hLO, xylenol orange hydroperoxide absorbance; Potency, µM (titrated, usually from 57.1 µM), for inactives: at the highest dose activity change, negative = inhibition, hits mostly inhibitors; 0.12% of 150,000 active; further: potency means the concentration at half of the fitted maximal effect; nearly all actives have a fitted effect of over 55% in size
Target sequence (P18054 whole entry, looked up): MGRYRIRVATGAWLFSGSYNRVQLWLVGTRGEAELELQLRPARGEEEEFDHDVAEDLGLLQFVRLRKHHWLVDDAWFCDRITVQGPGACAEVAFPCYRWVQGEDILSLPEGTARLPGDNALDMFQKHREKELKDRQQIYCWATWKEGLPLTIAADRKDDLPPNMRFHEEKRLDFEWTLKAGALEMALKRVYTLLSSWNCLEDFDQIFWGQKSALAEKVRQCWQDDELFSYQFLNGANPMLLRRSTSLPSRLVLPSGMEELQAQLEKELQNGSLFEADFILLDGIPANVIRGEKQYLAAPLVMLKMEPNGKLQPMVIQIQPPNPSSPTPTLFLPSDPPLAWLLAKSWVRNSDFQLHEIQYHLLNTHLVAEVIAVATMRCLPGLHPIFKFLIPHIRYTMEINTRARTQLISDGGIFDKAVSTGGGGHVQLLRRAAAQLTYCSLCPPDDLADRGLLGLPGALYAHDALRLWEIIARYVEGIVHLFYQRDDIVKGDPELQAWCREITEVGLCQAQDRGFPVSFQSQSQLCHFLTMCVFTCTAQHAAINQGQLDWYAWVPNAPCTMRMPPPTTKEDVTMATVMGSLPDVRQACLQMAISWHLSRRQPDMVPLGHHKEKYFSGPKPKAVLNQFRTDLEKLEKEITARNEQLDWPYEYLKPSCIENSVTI
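Hydroperoxide formation by human 12-lipoxygenase from 40 uM arachidonic acid was followed colorimetrically via ferric-xylenol orange complex, using the 573/405 nm absorbance ratio. Enzyme concentration was 150 nM, with 30 min reaction at room temperature.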
IMPase cell inh = IMPase inhibition in cells; P97697; CHO-M1 cells, IP1 accumulation, HTRF TR-FRET ratio; inhibition (IP1 accumulation), % at 46.1 µM; 120,000 tested, under 10 active; AID 901; active means well fitted curve in the direction sought with a large enough effect in the signal ratio, not every such curve was filed as active; inconclusive means small, poorly fitted or top-dose-only effect, or a change in a side signal; inactive means no such curve, though single readings can be large or run the other way; the % refers to the signal ratio;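 further: cells stimulated with carbachol in lithium chloride buffer; plate controls were DMSO basal wells for no effect and reference inhibitor wells for full effect; higher means more IMPase inhibition seen as more IP1 and lower FRET ratio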
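The IP-One HTRF competitive assay in carbachol-stimulated CHO-M1 cells quantifies cellular IP1. Compounds spanned up to 46 uM final, and activity is expressed as AC50 from concentration-response fits of the ratio and donor data.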
15-hLO-2 inh = inhibitors of human 15-lipoxygenase 2 (ALOX15B); O15296; 0.56% of 110,000 active; AID 881; purified 15hLO-2, xylenol orange hydroperoxide absorbance; Potency, µM (top dose mostly 57.1 µM), for the others: top-dose activity change, negative = inhibition, usual class: inhibitors; further: potency means the concentration at half of the fitted maximal effect; nearly all actives have a fitted effect of over 60% in size
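Read-out: hydroperoxide product oxidises ferrous iron, measured as xylenol orange complex via the 573-to-405 nm absorbance ratio after 30 min. Reaction: 50 nM enzyme, 15 min compound preincubation, 45 uM arachidonic acid, 90 min RT, Hepes pH 7.5 with Triton X-100.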
IMPase Li inh = membrane-permeable IMPase blocker, potentiated with lithium | CHO-M1 cells, IP1 TR-FRET (IP-One), carbachol + lithium | Potency, µM (doses to about 59.4 µM), for the others: at the highest dose activity, negative = IMPase inhibition, hits mostly inhibitors | 0.35% of 210,000 active | AID 1457;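 further: IP1 builds up when IMPase is blocked and the TR-FRET signal falls; potency means the concentration at half of the fitted maximal effect; plate controls were basal vehicle for no effect and high inhibitor control for full effect; nearly all actives have a fitted effect of over 50% in size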
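CHO cells stably expressing M1 receptor (2000/well) were cultured 16–30 h, then exposed to compounds with a small lithium addition for 30 min at 37C. IP1 was measured by TR-FRET competition; AC50 from Hill fits.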
An asterisk follows results filed as active; ? = inconclusive; nt = no result given; ! = not confirmed by another sample; [ ] = another dose, or the depositor's remark. Shown are actives, neighbours in structure and some others; about 0.57% of the full set was active somewhere. Unless noted, the call rests on the fitted dose curve; in most records, active means well fitted curve in the direction sought with a large enough effect; inconclusive means small, poorly fitted or top-dose-only effect, or another doubt; inactive means no such curve, though single readings can be large; an effect the other way counts as inactive or inconclusive. Unless noted, on the % scale 0 is the no-effect control and ±100 the full control effect.

SMILES | 12-hLO inh | IMPase cell inh | 15-hLO-2 inh | IMPase Li inh
Cc1ccc(S(=O)(=O)Nc2nc(C)c(NC(=O)Nc3ccc(Cl)cc3Cl)s2)cc1 | 7.1µM* | 6 | ? | 14%[38.3 µM]
C[C@H]1Cc2c(COc3ccccc3)nc3c(c2CO1)CN(S(=O)(=O)c1ccc2c(c1)OCCN2C)CC3 | 0%[11.4 µM] | nt | nt | 7%
COc1ccc(CCNc2nc3ccccc3n3nnnc23)cc1OC | -4% | 1 | -12% | 10µM*
COc1ccccc1NC(=S)NC(=O)C1CC1 | -1% | nt | nt | -3%
COc1ccccc1C1CC(=O)Oc2cc3c(cc21)OCO3 (stereo unspecified) | -20%[0.00818 µM] | nt | ? | -1%
COCCn1c(=NC(=O)c2sc3ccccc3c2Cl)sc2cc(S(N)(=O)=O)ccc21 | 2% | nt | nt | 11µM*
Cc1ccc(S(=O)(=O)Nc2nc(C)c(NC(=O)OCCCl)s2)cc1 | 2% | -3 | -10% | 25%[38.3 µM]
O=C(COC(=O)c1ccc(Cl)c(S(=O)(=O)N2CCc3ccccc3C2)c1)Nc1ncc(Cl)cc1Cl | -7% | nt | nt | -4%
CC(C)C[C@H](N)C(=O)N[C@H](C(=O)N[C@H](C(=O)N[C@@H](Cc1ccc(O)cc1)C(=O)N1CCC[C@H]1C(=O)N[C@@H](Cc1c[nH]c2ccccc12)C(=O)N[C@H](C(=O)N[C@@H](CCC(N)=O)C(=O)N[C@@H](CCCN=C(N)N)C(=O)O)[C@@H](C)O)C(C)C)C(C)C | nt | nt | nt | -5%
Cc1ccc(Sc2c(C=O)c3ccccc3n2C)cc1 | -1% | ? | 0% | ?
COc1ccc(NC(=O)CCSc2ccc3ccccc3n2)cc1 | -6% | nt | nt | -15%
CCCCC(CC)COC(=O)COc1ccc(Cl)cc1Cl (stereo unspecified) | -3% | nt | 1% | -2%
N#Cc1c(-c2ccco2)nc(SCC(=O)Nc2cccc(Cl)c2)[nH]c1=O | -13% | ? | -19% | 10µM*
COc1ccc2c(C)cc(SCC(=O)Nc3ccc(Cl)cn3)nc2c1 | -3% | nt | nt | 8.9µM*
O=C(NCCO)c1ccc(Cc2nc3ccccc3[nH]2)cc1 | 0% | nt | nt | nt
COc1ccc(-c2nnc(SCC(=O)N3CCN(c4ccccc4)CC3)o2)cc1OC | 1% | nt | nt | -12%
CCOC(=O)c1ccccc1NC(=O)c1cccnc1 | 3% | -6 | nt | 12%
CC(=O)c1sc(NC(=O)CCOc2ccccc2)nc1C | nt | nt | nt | -1%
N#CC(=C(/N)Sc1ccccc1N)/C(C#N)=C(\N)Sc1ccccc1N | nt | nt | nt | -4%
CC(C)c1ccc(O)c(O)c(=O)c1 (tested in a mixture with another compound) | ? | nt | 4µM* | -7%
CN(C)C1C(=O)C(C(N)=O)=C(O)[C@@]2(O)C(=O)C3=C(O)c4c(O)ccc(Cl)c4[C@@H](O)C3C[C@@H]12 (stereo partly specified) | nt | nt | nt | 10µM*
COc1ccccc1NC(=O)c1nnn(CC(=O)Nc2cccc(SC)c2)c1N | -5% | -9 | -5% | 6.3µM*
O=C1C2=C(S[C@@H]3O[C@H](CO)[C@@H](O)[C@H](O)[C@H]3O2)C(=O)c2ccccc21 | nt | nt | nt | 11%
COc1ccc(C(=O)Nc2cccc3c2C(=O)NC3=O)cc1S(=O)(=O)N1CCOCC1 | 9% | -4 | -15% | 10µM*
COc1ccc(-c2c3c([nH]c(=S)c2C#N)CCC3)cc1 | -10% | ? | 1%[2.29 µM] | 7.9µM*
SMILES | 12-hLO inh | IMPase cell inh | 15-hLO-2 inh | IMPase Li inh
CC(C)N=c1scc(-c2ccco2)n1/N=C/c1ccc(O)c(O)c1 | ? | 13 | 13µM* | 8%[38.3 µM]
CC(=O)[C@]1(O)CC[C@@H]2[C@H]3C[C@@H](C)C4=CC(=O)CC[C@@]4(C)C3[C@@H](O)C[C@]21C (stereo partly specified) | nt | nt | nt | 3%
N#CC1=C2SCN(Cc3ccco3)CN2C(=O)CC1c1c(F)cccc1Cl (stereo unspecified) | -7% | -7 | ? | -5%[38.3 µM]
O=S(=O)(NCCNC/C=C/c1ccc(Br)cc1)c1cccc2cnccc12 | nt | nt | nt | 24%
Cc1nn(CCc2nn[nH]n2)c2nc(C(F)(F)F)cc(C(F)(F)F)c12 | 1% | 4 | -1% | -8%[38.3 µM]
COc1cc(NC(=O)Cn2c(C)cc3ccccc3c2=O)cc(OC)c1OC | 0% | ? | -8% | 25µM*
O=C(O)CCSc1ccc2ccccc2n1 | 0% | ? | -12% | 14µM*
COC(=O)CC[C@@H](C)[C@H]1CC[C@H]2[C@H]3CC[C@H]4C[C@@H]5CC[C@@]4(C)C3(O5)[C@@H](Br)[C@@H](Br)[C@@]12C | 4%[11.4 µM] | nt | 4%[11.4 µM] | nt
Cc1ccc(-c2nc(NC(=O)CSc3nnnn3-c3ccccc3)ns2)cc1 | -9% | ? | -13% | 10µM*
Oc1ccc(-c2csc(-c3ccccc3)n2)cc1O | 13µM* | 8 | 4µM* | 5%[38.3 µM]
CCn1c2ccccc2c2nnc(SCC(=O)Nc3cc(C)on3)nc21 | 3% | ? | -5% | 11µM*
Cn1c(=O)c(-c2ccccc2)nc2cnc(Oc3ccccc3)nc21 | -5% | nt | 0% | -4%
Cc1cccc(-n2c(=S)[nH]c3c(oc4ccccc43)c2=O)c1 | -1% | nt | nt | 8.9µM*
Cc1ccc2c(C)cc(=S)[nH]c2c1 | nt | nt | nt | -12%
CCN(c1ccccc1)S(=O)(=O)c1ccc(NC(=S)NC(=O)c2cccs2)cc1 | 25µM* | 20 | ? | 29%[38.3 µM]
O=C(O)CSc1ccc2ccccc2n1 | 5% | ? | -4% | 7.1µM*
OCCN1CCN(C(c2cccs2)c2ccc3cccnc3c2O)CC1 (stereo unspecified) | 14µM* | 15 | -18% | -3%[38.3 µM]
COc1ccc(-c2nc3cnc(OCc4ccccc4)nc3n(CCC#N)c2=O)cc1 | nt | nt | -1% | 22µM*
Cc1ccc(-c2nnc(SCC(=O)N3CCN(c4ccccc4)CC3)o2)cc1 | -5% | -5 | -6% | 11µM*
COc1ccc(OC)c2c(=S)c3ccccc3[nH]c12 | 25µM* | 31 | -7% | 34%
COc1ccc(C2=Nc3cccc4cccc(c34)N2)cc1 | 11% | 0 | 53% | 11%[38.3 µM]
CCOc1ccc(NS(=O)(=O)c2ccc3[nH]cc(C(=O)N(CC)CC)c(=O)c3c2)cc1 | 16µM* | -11 | -1% | -2%[38.3 µM]
COc1ccc(-c2nc3c(c4c2C[C@H](c2ccccc2)OC4)CN(S(=O)(=O)c2ccc4c(c2)OCCN4C)CC3)c(C)c1 | 2%[11.4 µM] | nt | nt | 11%
CC(C)(C)C(=O)NCC12C=CC(O1)C1C(=O)N(c3ccccc3)C(=O)C12 (stereo unspecified) | -1% | -1 | nt | 3%
N#C/C(=C/c1ccc(N2CCCCCC2)o1)c1cccc(F)c1 | ? | 17 | 7.9µM* | 108%[38.3 µM]
Cc1ccc2[nH]c(=S)cc(C)c2c1 | -15% | 4 | 13µM* | ?
CC(C)(O)[C@@H]1CCC[N+]2(C)CCCC[C@H]12 (stereo partly specified) | nt | nt | nt | 16%
CCCCc1cc2c(cn1)C(=O)C(C)(OC(C)=O)C(=O)C2 (stereo unspecified) | 0%[11.4 µM] | nt | nt | 11%
COc1ccccc1N1CCN(CCn2c(=O)c3c(c4ccccc4n3C)n(C)c2=O)CC1 | nt | nt | nt | -1%
